From PubChem BioAssay (Tox21) come the findings set out here.

Test [1] can be described thus: Caspase-3/7 induction in HepG2 cells by small molecules, qHTS assay (AID 1346978). Further: nearly all actives have a fitted effect of over 15% in size. The essentials:
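Caspase-3/7 induction was measured by Caspase-Glo 3/7 luminescence (30 min, room temperature) after a 17 hr compound exposure of wild-type HepG2 cells seeded at 2,000 per well and pre-incubated 5 hr.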
(In general: In qHTS, concentration-response curves come from the screen itself.)

Test [2] in a line: Caspase-3/7 induction in CHO-K1 cells by small molecules, qHTS assay (AID 1346980). Further: nearly all actives have a fitted effect of over 15% in size. An outline of the steps:
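Luminescent Caspase-Glo 3/7 read (30min, room temperature) quantified apoptosis induction. Cells were wild-type CHO-K1, treated with compound for 17hr at 37 C and 5% CO2.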

Test [3] is described as follows: Caspase-3/7 induction in HepG2 cells by small molecules, qHTS cell viability counter screen (AID 1346981). Further: series mostly up to about 92 µM; nearly all actives have a fitted effect of over 30% in size. An outline of the steps:
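Fluorescence read-out of live-cell protease activity (CellTiter-Fluor) after 1 hr with reagent. This was measured in the same wells as the caspase-3/7 luminescence, on HepG2 cells exposed to DMSO-dissolved compounds for 16 hr at 37 C.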

In test [4] the target is Nuclear receptor subfamily 1 group I member 2 (Homo sapiens) (UniProt O75469). The experiment in a line: Human pregnane X receptor (PXR) small molecule agonists, qHTS assay (AID 1346982). Further: nearly all actives have a fitted effect of over 35% in size. Further: potency means the concentration at half of the fitted maximal effect. The essentials:
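HepG2 PXR-Luc reporter line, 5% charcoal-stripped FBS; 5 hr pre-incubation, compound (DMSO) 24 hr at 37 C/5% CO2; ONE-Glo 30 min RT; luminescence read-out.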

Test [5] addresses Nuclear receptor subfamily 1 group I member 2 (Rattus norvegicus) (UniProt Q9R1A7). The experiment in a line: Rat pregnane X receptor (rPXR) activation by small molecules, qHTS assay (AID 1346983). Further: nearly all actives have a fitted effect of over 20% in size. The conditions noted are these: rPXR luciferase reporter cells, One-Glo luminescence, 24 h; stronger effect = higher value. The essentials: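 Luminescent readout (One-Glo luciferase, 30 min room temperature) followed 24 hr compound treatment at 37 C of rPXR cells plated 2,000 per well and preincubated 5hr; qHTS format with compounds delivered in DMSO.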

Test [6] concerns the target Nuclear receptor subfamily 1 group I member 2 (Homo sapiens) (UniProt O75469). The experiment in a line: CYP3A4 induction through human pregnane X receptor (PXR) by small molecules, qHTS assay (AID 1346984). Further: nearly all actives have a fitted effect of over 40% in size. The essentials:
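HepG2-derived DPX-2 line carrying PXR plus a CYP3A4-promoter luciferase reporter; cells plated 5 hr, compound-exposed 24 hr at 37C. CYP3A4 activity probed with 3uM (final) Luciferin-IPA for 3hr, then luciferase read after One-Glo.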

Test [7] shares this target. Kind of test: Human pregnane X receptor (PXR) activation by small molecules, qHTS assay (AID 1346985). Further: nearly all actives have a fitted effect of over 40% in size. An outline of the steps:
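DPX-2 cells (HepG2 co-transfected with a PXR response element and a CYP3A4-promoter luciferase construct) were seeded at 2,000 per well, rested 5 hr at 37C, then exposed to DMSO-dissolved compounds for 24 hr. Activation was read as luciferase luminescence.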

The target in test [8] is Cytochrome P450 2D6 (Homo sapiens) (UniProt P10635). Kind of test: Cytochrome P450 Family 2 Subfamily D Member 6 (CYP2D6) small molecule antagonists: luciferase reporter qHTS assay (AID 1671196). Further: nearly all actives have a fitted effect of over 50% in size. Further: potency means the concentration at half of the fitted maximal effect. An outline of the steps:
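Luminogenic proluciferin substrate, CYP2D6 enzyme; 10 min RT preincubation with compound, NADPH regeneration system added, 1 h RT. Stop/detection reagent, 20 min RT, luminescence read (RLU). Signal proportional to CYP activity.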

Test [9] concerns the target Cytochrome P450 2C19 (Homo sapiens) (UniProt P33261). Kind of test: Cytochrome P450 Family 2 Subfamily C Member 19 (CYP2C19) small molecule antagonists: luciferase reporter qHTS assay (AID 1671197). Further: nearly all actives have a fitted effect of over 65% in size. Further: potency means the concentration at half of the fitted maximal effect. An outline of the steps: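 P450-Glo CYP2C19 system: enzyme-substrate mix with compound 10 min at room temperature, then NADPH regeneration solution, 1 h at 37C. Proluciferin-to-luciferin conversion detected by luminescence after 20 min with detection reagent; ketoconazole as positive control.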
Background: In a reporter assay the amount or activity of a reporter protein is the signal.

In test [10] the target is Cytochrome P450 2C9 (Homo sapiens) (UniProt P11712). The experiment in a line: Cytochrome P450 Family 2 Subfamily C Member 9 (CYP2C9) small molecule antagonists: luciferase reporter qHTS assay (AID 1671198). Further: nearly all actives have a fitted effect of over 50% in size. Further: potency means the concentration at half of the fitted maximal effect. The essentials: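 Enzyme-substrate mix preincubated with compound 10 min at room temperature; reaction started with NADPH regeneration solution, 1 h 37C. Luminescent luciferin product read after 20 min detection reagent.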
Chain of Cytochrome P450 2C9 (Homo sapiens) (P11712 whole entry, looked up): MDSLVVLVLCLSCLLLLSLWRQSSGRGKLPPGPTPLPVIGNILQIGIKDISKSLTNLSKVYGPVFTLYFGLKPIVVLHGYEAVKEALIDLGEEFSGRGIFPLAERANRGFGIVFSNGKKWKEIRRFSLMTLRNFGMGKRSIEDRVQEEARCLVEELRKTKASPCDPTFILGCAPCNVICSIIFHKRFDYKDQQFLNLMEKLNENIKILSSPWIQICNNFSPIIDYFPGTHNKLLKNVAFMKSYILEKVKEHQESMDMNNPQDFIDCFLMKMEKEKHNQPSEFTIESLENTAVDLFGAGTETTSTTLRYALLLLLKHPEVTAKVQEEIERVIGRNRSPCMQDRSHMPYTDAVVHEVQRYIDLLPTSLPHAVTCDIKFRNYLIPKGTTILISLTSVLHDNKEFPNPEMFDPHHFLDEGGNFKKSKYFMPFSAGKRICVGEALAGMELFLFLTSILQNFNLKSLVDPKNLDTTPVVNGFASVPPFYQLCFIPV

The target in test [11] is Cytochrome P450 1A2 (Homo sapiens) (UniProt P05177). Kind of test: Cytochrome P450 Family 1 Subfamily A Member 2 (CYP1A2) small molecule antagonists: luciferase reporter qHTS assay (AID 1671199). Further: nearly all actives have a fitted effect of over 50% in size. Further: potency means the concentration at half of the fitted maximal effect. The essentials: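 Luminescence readout (relative luminescence units) after luciferin detection reagent, 20 min RT. Preceded by 1 h room-temperature CYP1A2 reaction with NADPH regeneration solution following 10 min compound preincubation with enzyme and proluciferin substrate. Furafylline positive control.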
Chain of Cytochrome P450 1A2 (Homo sapiens) (P05177 whole entry, looked up): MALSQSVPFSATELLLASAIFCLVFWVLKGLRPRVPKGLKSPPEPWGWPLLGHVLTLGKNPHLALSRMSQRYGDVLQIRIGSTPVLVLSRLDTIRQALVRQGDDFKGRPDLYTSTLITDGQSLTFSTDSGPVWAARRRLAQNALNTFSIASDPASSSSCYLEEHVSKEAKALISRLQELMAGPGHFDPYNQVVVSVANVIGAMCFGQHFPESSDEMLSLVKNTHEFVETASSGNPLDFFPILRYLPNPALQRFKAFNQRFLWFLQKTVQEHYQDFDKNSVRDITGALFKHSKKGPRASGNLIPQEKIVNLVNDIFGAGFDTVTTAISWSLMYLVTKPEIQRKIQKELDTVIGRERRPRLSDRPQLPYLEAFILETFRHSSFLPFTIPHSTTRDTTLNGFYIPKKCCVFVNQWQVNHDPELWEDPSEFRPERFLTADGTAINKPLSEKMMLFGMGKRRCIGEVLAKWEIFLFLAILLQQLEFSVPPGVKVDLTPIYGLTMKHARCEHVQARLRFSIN

In test [12] the target is Voltage-gated inwardly rectifying potassium channel KCNH2 (Homo sapiens) (UniProt Q12809). The experiment in a line: Human Ether-a-go-go-Related Gene (hERG) channel small molecule antagonists: fluorescence cell-based qHTS assay (AID 1671200). Further: nearly all actives have a fitted effect of over 50% in size. Further: potency means the concentration at half of the fitted maximal effect. The essentials: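 First, 1000 cells per well are seeded and cultured overnight at 37 C. Next, FluxOR II dye is loaded for 1 h at room temperature, protected from light. After 10 more minutes, stimulus is added and fluorescence is read.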
Chain of Voltage-gated inwardly rectifying potassium channel KCNH2 (Homo sapiens) (Q12809 whole entry, looked up): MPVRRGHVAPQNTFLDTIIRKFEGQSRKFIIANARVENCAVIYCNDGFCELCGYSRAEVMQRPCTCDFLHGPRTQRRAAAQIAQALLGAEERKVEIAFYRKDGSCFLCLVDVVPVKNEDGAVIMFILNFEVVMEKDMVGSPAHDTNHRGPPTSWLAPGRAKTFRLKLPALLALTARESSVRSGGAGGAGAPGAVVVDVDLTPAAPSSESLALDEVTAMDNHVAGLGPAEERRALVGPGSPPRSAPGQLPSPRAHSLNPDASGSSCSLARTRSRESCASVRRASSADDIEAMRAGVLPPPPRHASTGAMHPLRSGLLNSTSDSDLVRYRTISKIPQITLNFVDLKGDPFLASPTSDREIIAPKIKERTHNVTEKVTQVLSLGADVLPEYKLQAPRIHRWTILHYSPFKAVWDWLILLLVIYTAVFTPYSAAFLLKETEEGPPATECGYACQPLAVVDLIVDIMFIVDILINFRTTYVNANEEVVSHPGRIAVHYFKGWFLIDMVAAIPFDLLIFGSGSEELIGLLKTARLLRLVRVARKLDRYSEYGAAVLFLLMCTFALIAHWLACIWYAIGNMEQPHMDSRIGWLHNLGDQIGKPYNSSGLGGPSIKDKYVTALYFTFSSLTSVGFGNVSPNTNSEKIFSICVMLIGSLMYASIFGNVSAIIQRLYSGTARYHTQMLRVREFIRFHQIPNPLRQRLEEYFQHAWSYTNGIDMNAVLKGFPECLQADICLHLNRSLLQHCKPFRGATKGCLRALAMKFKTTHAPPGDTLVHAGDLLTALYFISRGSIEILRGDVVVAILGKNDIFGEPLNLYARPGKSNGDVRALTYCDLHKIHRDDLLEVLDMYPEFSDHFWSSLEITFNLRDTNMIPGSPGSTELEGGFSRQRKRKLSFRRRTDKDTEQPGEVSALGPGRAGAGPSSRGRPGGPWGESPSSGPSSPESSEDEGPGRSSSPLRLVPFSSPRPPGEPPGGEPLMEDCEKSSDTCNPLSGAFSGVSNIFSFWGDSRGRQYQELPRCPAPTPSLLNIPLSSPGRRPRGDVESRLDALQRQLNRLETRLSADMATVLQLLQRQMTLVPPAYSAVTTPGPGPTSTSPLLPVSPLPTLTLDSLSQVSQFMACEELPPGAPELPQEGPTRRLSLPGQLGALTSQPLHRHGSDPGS
Background: hERG is a cardiac potassium channel; its block is linked to QT prolongation.

Test [13] addresses Cytochrome P450 3A4 (Homo sapiens) (UniProt P08684). Kind of test: Cytochrome P450 Family 3 Subfamily A Member 4 (CYP3A4) small molecule antagonists: luciferase reporter qHTS assay (AID 1671201). Further: nearly all actives have a fitted effect of over 50% in size. Further: potency means the concentration at half of the fitted maximal effect. The essentials: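 Enzyme and proluciferin substrate are mixed with test chemicals for 10 min, then NADPH regeneration system drives turnover for 1 h at room temperature. A detection reagent halts the reaction; luminescence after 20 min gives relative activity.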

The target in test [14] is Acetylcholinesterase (Homo sapiens) (UniProt P22303). The experiment in a line: Acetylcholinesterase (AChE) small molecule antagonists: colormetric cell-based qHTS assay (AID 1347395; calls by dose curve; further: nearly all actives have a fitted effect of over 30% in size). The essentials: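 Quantitative HTS in attached SH-SY5Y cells: 30 min compound exposure, then 90 min with acetylthiocholine and DTNB at 37 C; colour from thiocholine reports AChE activity.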
Chain of Acetylcholinesterase (Homo sapiens) (P22303 whole entry, looked up): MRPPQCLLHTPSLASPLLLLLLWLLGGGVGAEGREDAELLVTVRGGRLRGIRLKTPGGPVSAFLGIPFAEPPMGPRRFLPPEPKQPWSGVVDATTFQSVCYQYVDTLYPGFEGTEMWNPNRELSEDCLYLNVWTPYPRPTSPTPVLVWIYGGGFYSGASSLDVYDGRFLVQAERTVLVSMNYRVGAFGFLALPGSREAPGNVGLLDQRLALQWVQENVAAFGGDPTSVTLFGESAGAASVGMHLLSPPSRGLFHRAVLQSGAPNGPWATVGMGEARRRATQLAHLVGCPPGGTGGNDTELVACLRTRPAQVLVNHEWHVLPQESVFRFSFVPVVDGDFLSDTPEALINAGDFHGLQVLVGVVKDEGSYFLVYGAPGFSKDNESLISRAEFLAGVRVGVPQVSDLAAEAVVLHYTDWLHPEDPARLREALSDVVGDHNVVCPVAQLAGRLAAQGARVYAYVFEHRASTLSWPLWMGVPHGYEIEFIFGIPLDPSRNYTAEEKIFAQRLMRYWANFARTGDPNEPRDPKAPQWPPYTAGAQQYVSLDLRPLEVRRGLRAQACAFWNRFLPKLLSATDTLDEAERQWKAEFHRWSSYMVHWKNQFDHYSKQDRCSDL

For test [15] the target is unchanged. The experiment in a line: Acetylcholinesterase (AChE) small molecule antagonists: enzyme-based qHTS assay (AID 1347397; calls by dose curve; further: nearly all actives have a fitted effect of over 55% in size). As to conditions: Potency: AChE enzyme activity inhibition. The essentials: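 Colorimetric DTNB readout of acetylthiocholine hydrolysis, 10 min at room temperature, after 30 min room-temperature exposure of 50 mU/mL recombinant human enzyme to compound; DMSO vehicle control.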

The target is the same in test [16]. Kind of test: Acetylcholinesterase (AChE) small molecule antagonists: fluorescence cell-based qHTS assay (AID 1347398; calls by dose curve; further: nearly all actives have a fitted effect of over 50% in size). The conditions noted are these: Potency: AChE activity. The essentials:
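Cellular AChE activity read as thiocholine from acetylthiocholine hydrolysis, detected by Thiolite Green fluorescence at 490/520 nm after 40 min at room temperature. Compounds were pre-incubated 30 min at 37 C on adherent SH-SY5Y cells.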

Test [17] shares this target. The experiment in a line: Acetylcholinesterase (AChE) small molecule antagonists: enzyme-based qHTS assay with human liver microsomes (AID 1347399; calls by dose curve; further: nearly all actives have a fitted effect of over 60% in size). As to conditions: Potency: qHTS inhibition. An outline of the steps:
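Recombinant human AChE (50 mU/mL in the enzyme mix) and human liver microsomes (0.25 mg/mL final) were preincubated with compound and NADPH (0.25 mg/mL final) for 30 min at 37 C. Acetylthiocholine/DTNB was then added; thiocholine was read colorimetrically after 10 min at room temperature.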

The nature of test [18]: Caspase-3/7 induction in CHO-K1 cells by small molecules, qHTS cell viability counter screen (AID 1346979). Further: nearly all actives have a fitted effect of over 35% in size. Further: potency means the concentration at half of the fitted maximal effect. An outline of the steps: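 Seeding: 1,500 CHO-K1 cells/well. Rest: 5hr, 37C. Treatment: compounds in DMSO, 16hr. Read: CellTiter-Fluor, 1hr, fluorescence.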

The structures appear in SMILES notation. Several values for one entry are separate records, joined by “and”; a condition that tells them apart may be missing. Identical values can stand only once. Records with an inconclusive call do not appear. A structure can be active in one record and inactive in another. Activity calls are given as the source filed them. Unless noted, the call rests on the fitted dose curve; in most records, active means well fitted curve in the direction sought with a large enough effect in the repeat runs; inconclusive means weak or mixed curves; inactive means no such curve, though single readings can be large; an effect the other way counts as inactive or inconclusive.
On the % scale 0 is the no-effect control and ±100 the full control effect.

Chain of Cytochrome P450 2C19 (Homo sapiens) (P33261 whole entry, looked up): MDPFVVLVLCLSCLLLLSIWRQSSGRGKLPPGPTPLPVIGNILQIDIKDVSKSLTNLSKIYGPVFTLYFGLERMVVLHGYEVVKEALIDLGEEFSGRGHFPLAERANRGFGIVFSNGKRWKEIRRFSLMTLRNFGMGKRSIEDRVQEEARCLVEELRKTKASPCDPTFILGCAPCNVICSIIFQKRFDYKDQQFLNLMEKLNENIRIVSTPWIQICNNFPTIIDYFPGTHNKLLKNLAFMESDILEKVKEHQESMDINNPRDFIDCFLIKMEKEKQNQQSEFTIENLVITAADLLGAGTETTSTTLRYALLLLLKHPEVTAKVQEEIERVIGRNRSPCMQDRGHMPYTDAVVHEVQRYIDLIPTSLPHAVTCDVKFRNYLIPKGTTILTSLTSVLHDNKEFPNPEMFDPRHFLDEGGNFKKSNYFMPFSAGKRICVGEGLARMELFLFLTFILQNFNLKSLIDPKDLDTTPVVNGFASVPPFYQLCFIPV
Chain of Cytochrome P450 2D6 (Homo sapiens) (P10635 whole entry, looked up): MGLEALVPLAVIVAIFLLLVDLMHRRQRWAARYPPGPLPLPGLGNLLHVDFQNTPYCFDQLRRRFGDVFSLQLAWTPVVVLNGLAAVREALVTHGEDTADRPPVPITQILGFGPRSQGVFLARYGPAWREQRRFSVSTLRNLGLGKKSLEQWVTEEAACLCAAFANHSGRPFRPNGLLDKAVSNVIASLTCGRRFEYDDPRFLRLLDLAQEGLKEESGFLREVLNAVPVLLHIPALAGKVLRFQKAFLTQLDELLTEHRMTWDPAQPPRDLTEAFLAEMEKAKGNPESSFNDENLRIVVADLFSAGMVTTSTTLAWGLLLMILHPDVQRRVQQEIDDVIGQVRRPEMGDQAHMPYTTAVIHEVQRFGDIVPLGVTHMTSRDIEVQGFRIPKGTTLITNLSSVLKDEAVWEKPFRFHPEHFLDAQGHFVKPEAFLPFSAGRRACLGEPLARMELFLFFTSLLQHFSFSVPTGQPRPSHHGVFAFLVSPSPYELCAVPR
Chain of Nuclear receptor subfamily 1 group I member 2 (Homo sapiens) (O75469 whole entry, looked up): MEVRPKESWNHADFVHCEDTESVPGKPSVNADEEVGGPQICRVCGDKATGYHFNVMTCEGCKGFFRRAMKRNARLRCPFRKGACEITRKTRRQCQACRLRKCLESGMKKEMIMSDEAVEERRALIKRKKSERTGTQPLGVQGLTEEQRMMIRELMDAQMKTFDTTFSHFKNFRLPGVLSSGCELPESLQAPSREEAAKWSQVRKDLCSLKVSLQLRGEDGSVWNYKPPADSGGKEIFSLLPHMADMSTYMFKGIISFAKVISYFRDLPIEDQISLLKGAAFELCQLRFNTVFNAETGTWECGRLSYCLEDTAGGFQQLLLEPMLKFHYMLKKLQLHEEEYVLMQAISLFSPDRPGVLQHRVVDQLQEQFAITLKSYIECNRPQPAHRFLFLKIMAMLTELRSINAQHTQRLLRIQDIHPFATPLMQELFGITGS
Chain of Cytochrome P450 3A4 (Homo sapiens) (P08684 whole entry, looked up): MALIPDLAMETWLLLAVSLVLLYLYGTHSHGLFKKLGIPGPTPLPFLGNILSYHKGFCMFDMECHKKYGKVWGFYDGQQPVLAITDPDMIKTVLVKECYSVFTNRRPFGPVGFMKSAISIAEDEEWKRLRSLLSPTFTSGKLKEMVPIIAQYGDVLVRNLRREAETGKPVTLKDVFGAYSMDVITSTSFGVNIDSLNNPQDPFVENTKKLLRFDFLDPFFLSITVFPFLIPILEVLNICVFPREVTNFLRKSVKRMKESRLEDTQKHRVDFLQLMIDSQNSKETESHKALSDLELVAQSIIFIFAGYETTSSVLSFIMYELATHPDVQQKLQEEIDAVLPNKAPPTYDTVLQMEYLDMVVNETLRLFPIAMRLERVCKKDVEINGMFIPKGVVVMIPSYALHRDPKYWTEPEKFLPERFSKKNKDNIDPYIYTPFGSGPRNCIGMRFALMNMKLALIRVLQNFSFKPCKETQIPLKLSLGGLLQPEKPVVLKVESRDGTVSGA

With `NN=C(N)N`, the Potency entry in test [1], in test [2], in test [3], in test [4], in test [6] and in [8] was “inactive” in each case. Moreover, the Potency entry in test [10], in [12] and in test [13] was “inactive” throughout. Moreover, in test [5], the max activation was -0.866% (inactive). In test [7], the outcome was inactive. The Potency in [9] is 44.8 µM (active) and inactive; in test [11] it was 31.7 µM (active) and 27.5 µM (active).
Turning to `ClCc1ccccn1`, the Potency result in test [1], in test [2], in test [3], in test [4], in [14] and in test [15] was “inactive” throughout. In addition, the Potency result in test [16], in test [17], in test [10], in [11] and in test [12] was “inactive” throughout. Moreover, the Potency is 39.2 µM (active) in [8]; 78.1 µM (active) and inactive in test [9].
On to `[CH3][Sn]([Cl])([Cl])[Cl]`, for which the Potency entry in [1], in [2], in [3], in [4], in test [14] and in test [15] was “inactive” throughout. The Potency entry in test [16], in test [17], in [9], in [10], in test [11] and in [12] was “inactive” each time. In addition, the Potency entry in [13] is “inactive”. Besides, the Potency in test [8] is 32.4 µM (active) and inactive.
Take `Cn1c(-c2ccccc2)cc(-c2ccccc2)[n+]1C`: the Potency result in test [1], in [18], in test [2], in test [3], in [4] and in [15] was “inactive” each time. Also, the Potency entry in test [17], in test [9], in [11] and in test [13] was “inactive” each time. The Potency was 502 nM (active) and 1 µM (active) in [8]; “inactive and 35.6 µM (active)” in [10]; 43.6 µM (active) in test [12].
In the case of `CC(C)(O)C(=O)Nc1ccc([N+](=O)[O-])c(C(F)(F)F)c1`, the Potency entry in test [1], in test [2], in [3], in [14], in test [15] and in test [16] was “inactive” throughout. In addition, the Potency entry in [17] and in test [12] was “inactive” throughout. Besides, the Potency was 44.2 µM (active) and 39.8 µM (active) in [18]; 27.9 µM (active) and 25.1 µM (active) in test [4]; 18.2 µM (active) and 26 µM (active) in [9]; 25.7 µM (active) and 29.2 µM (active) in test [10]; 7.25 µM (active) and 6.53 µM (active) in test [11]; 40.8 µM (active) in test [13].
Consider `Clc1ccc(C(Cl)(Cl)Cl)cc1`, for which the Potency entry in test [1], in test [18], in test [2], in test [3], in test [4] and in [14] was “inactive” throughout. The Potency entry in test [15], in test [16], in [17], in test [8], in test [10] and in [11] was “inactive” throughout. For the same compound, the Potency result in test [12] is “inactive”. Besides, the Potency result in test [9] was “inactive and 28.3 µM (active)”.
